DNA FID counter = fluorescent intercalator displacement, NS3 helicase counter-screen | inhibition, % at 7.9 µM | DNA fluorescent intercalator displacement, fluorescence | 290,000 compounds, 0.17% hits | AID 1845; in the data active means inhibition above about 37%;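 further: 0% = vehicle and 100% = reference compound; higher means more ethidium bromide displaced from hairpin DNA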
MEKK2 WT-MEK5 = raises or lowers MEK5 binding to wildtype human MEKK2 PB1 domain; Q9Y2U5; bead flow cytometry, Alexa488-MEK5 binding to MEKK2 WT; actives lie on both sides; binding response (% of control), % at 10 µM; 290,000 compounds, 1.1% hits; AID 1531; in the data active means binding response below about 67% or above about 130%
MEKK3 PB1 HTS = raises or lowers MEK5 binding to the human MEKK3 PB1 domain; binding response (% of control), % at 10 µM; bead-based flow cytometry, Alexa488-MEK5 binding to MEKK3; actives lie on both sides; 0 = blocked by unlabeled MEK5, 100 = vehicle; 290,000 compounds, 1.4% hits;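 active means binding response more than 3 SD above or below the average of its plate-row segment, actives on both sides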;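 further: Alexa488 bead fluorescence after subtracting the streptavidin-only scavenger bead signal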
MEKK2 mut-MEK5 = signal of MEK5 binding to mutant human MEKK2 PB1 domain. bead flow cytometry, Alexa488-MEK5 binding to MEKK2 mutant. percent response, % at 10 µM. 290,000 compounds, 0.35% hits; in the data active means percent response above about 24%, passing the limit was not always enough
dFosB act-1 = enhances mouse delta FosB homodimer DNA binding | purified delta FosB, TAMRA-CDK5 oligo fluorescence polarization; percent of positive-control signal above neutral wells | 340,000 compounds, 0.99% hits | AID 493131 | activation, % at 25 µM;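 active means mean activation above about 17%, with every replicate also reaching it, limit read from the data, passing the limit was not always enough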
Target sequence (P13346 whole entry, looked up): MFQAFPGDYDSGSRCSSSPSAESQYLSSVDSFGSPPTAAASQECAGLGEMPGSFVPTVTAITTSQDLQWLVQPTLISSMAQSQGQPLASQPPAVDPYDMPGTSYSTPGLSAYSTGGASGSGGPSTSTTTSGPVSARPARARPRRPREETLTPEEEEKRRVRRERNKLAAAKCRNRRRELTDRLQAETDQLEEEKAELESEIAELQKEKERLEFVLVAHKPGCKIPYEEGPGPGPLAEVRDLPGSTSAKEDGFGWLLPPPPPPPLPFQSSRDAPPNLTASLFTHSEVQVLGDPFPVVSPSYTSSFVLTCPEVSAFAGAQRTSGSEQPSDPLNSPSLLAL
dFosB act-2 = delta FosB (mouse) homodimer activation; shares compounds with dFosB act-1; purified delta FosB, TAMRA-CDK5 oligo fluorescence polarization; normalised: neutral wells 0, positive control 100; activation, % at 24.9 µM; 2,400 tested, under 10 active; AID 588690;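 active means highest replicate activation at or above 34% and every replicate reaching that threshold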;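 further: higher polarization means more probe DNA bound by delta FosB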
An asterisk follows results filed as active; x = no result shown. Only some compounds are listed: those with a hit (about 2.9% of all), similar ones and a draw of the others.

SMILES | DNA FID counter | MEKK2 WT-MEK5 | MEKK3 PB1 HTS | MEKK2 mut-MEK5 | dFosB act-1 | dFosB act-2
COc1ccc(-c2oc3ncnc(NCCN4CCOCC4)c3c2-c2ccc(OC)cc2)cc1 | 0 | 108 | 99 | 0 | -4 | x
O=C(NCc1ccco1)c1ccc2c(=O)n(-c3ccccc3)c(=S)[nH]c2c1 | 2 | 100 | 94 | -1 | 35* | 6
O=C(CCCCl)NC(=S)Nc1ccc(N2CCOCC2)cc1 | -4 | 88 | 90 | -7 | -7 | x
CCOC(=O)c1sc(NC(=O)CC)nc1C | -1 | 100 | 104 | 2 | -5 | x
O=C(NNC(=O)c1cccc(S(=O)(=O)N2CCN(c3ccccc3)CC2)c1)c1ccc(Cl)cc1 | -5 | 88 | 97 | 16 | 58* | 1
COc1ccccc1/C=C1\SC(=S)N(CCC(=O)NCCc2ccc(O)cc2)C1=O | -23 | 101 | 103 | -3 | 1 | x
O=C(CNS(=O)(=O)c1ccc(Cl)c(C(F)(F)F)c1)NC1CCCCC1 | x | x | x | x | -15 | x
O=C(CNc1ccc2ccccc2c1)N/N=C/c1ccc([N+](=O)[O-])o1 | -12 | 90 | 99 | -3 | 31* | 4
CC1(C)Cc2c(sc(NC(=O)C(=O)N3CCCCC3)c2C(=O)O)CO1 | -17 | 101 | 100 | -5 | 5 | x
CCCCCCCCCCS(=O)(=O)N/N=C/c1ccc(O)cc1 | -13 | 100 | 119 | 1 | -3 | x
COc1cc(C(=O)NCCc2ccc(S(N)(=O)=O)cc2)ccc1OCc1c(C)noc1C | x | x | x | x | 26* | 2
CS(=O)(=O)N(CC(=O)N/N=C/c1cc2c(cc1Br)OCO2)c1ccccc1Br | -11 | x | x | x | 27* | 7
O=C(NC1CCS(=O)(=O)C1)c1c(NC(=O)C2COc3ccccc3O2)sc2c1CCCC2 (configuration not stated) | -4 | 110 | 110 | 10 | 40* | 0
COc1ccc(C)cc1NC(=O)CCNC(=O)Cn1ccc2ccccc2c1=O | -21 | 96 | 98 | -2 | 22* | 3
O=C(Nc1ccncc1)c1ccc2c(c1)C(=O)N(C1CCCCC1)C2=O | 2 | 99 | 99 | 1 | 26* | 6
NS(=O)(=O)c1ccc(CCNC(=O)c2ccc(Cn3c(=O)[nH]c4ccccc4c3=O)cc2)cc1 | -8 | 96 | 103 | -6 | 34* | -10
CC(C)CC(NC(=O)C(Cc1ccc(OCc2ccccc2)cc1)NC(=O)OC(C)(C)C)C(N)=O (configuration not stated) | -40 | 110 | 107 | 9 | 30* | 1
CN(C)CCCN(C(=O)c1nc2ccccc2s1)c1nc2ccc(F)cc2s1 | x | x | x | x | 14 | x
COc1ccc(CNC(=O)CN(C)S(=O)(=O)c2ccc3c(c2)OCCO3)cc1OC | x | x | x | x | 6 | x
COc1ccc2cc(CN(CC3COCCO3)S(=O)(=O)c3c(C)cc(C)cc3C)c(=O)[nH]c2c1 (configuration not stated) | 6 | 99 | 103 | 0 | x | x
CC1(C)CC(=O)C=C(c2ccc3ccccc3c2)C1 | x | x | x | x | 1 | x
COc1ccccc1OCCNc1cc(N2CCCCC2)ccc1[N+](=O)[O-] | -6 | 104 | 106 | -2 | 2 | x
Cc1nn(C)c(Cl)c1S(=O)(=O)N1CCC(CO)(CCc2ccccc2)CC1 | -20 | 88 | 81 | -9 | -4 | x
CS(=O)(=O)N(CC(=O)Nc1ccc(Br)cc1)C1CCCCC1 | -12 | 110 | 102 | 8 | -3 | x
COc1ccccc1NC(=O)Nc1nc(CC(=O)Nc2cccc(F)c2)cs1 | x | x | x | x | 12 | x
SMILES | DNA FID counter | MEKK2 WT-MEK5 | MEKK3 PB1 HTS | MEKK2 mut-MEK5 | dFosB act-1 | dFosB act-2
Cc1ccc(C)c(OCc2cc(C(=O)NC3CCN(Cc4ccccc4)CC3)no2)c1 | 25 | 135* | 106 | 11 | 22* | 4
CCN1C(=O)/C(=C2/C=CC=CN2C)SC1=S | 6 | 100 | 96 | 0 | -1 | x
CN(C)c1ccc(/C=N/c2cc(-c3ccccc3)nn2-c2ccccc2)cc1 | -3 | 91 | 98 | -2 | 1 | x
O=C(CSc1nccc(=O)[nH]1)Nc1cccc2ccccc12 | -4 | 103 | 99 | 7 | 3 | x
O=C(NCCN1CCCC1)c1ccc(Cn2c(=S)[nH]c3cc4c(cc3c2=O)OCO4)cc1 | 11 | 115 | 97 | 7 | 25* | -2
Cc1ccc(Cl)cc1NC(=O)c1ccccc1OCC(=O)Nc1ccc(Cl)cc1 | 2 | 116 | 86 | 2 | 33* | 3
COc1ccc(CNC(=O)CCCCCNc2nc(=S)[nH]c3ccccc23)cc1 | -10 | 91 | 97 | -9 | 39* | 2
O=C(CSc1nnc(SCc2ccc(Cl)cc2)s1)N/N=C/c1c[nH]c2ccccc12 | 2 | 76 | 72 | -4 | 38* | 5
CC(C)C[C@H]1CNC(=S)N1CC1CCCN1C[C@H](CC(C)C)N1C[C@H](Cc2ccc(O)cc2)N(CC2CCCCCC2)C1=S (some centres not stated) | x | x | x | x | 23* | 4
O=C1COc2ccc(C(=O)COc3ccc([N+](=O)[O-])cc3)cc2N1 | -3 | 98 | 96 | -7 | 18* | 2
Cc1cccc(NC(=O)C2(C)CC3c4ccccc4C2c2ccccc23)c1 (configuration not stated) | -1 | 101 | 107 | 4 | 29* | 5
COc1cccc(-c2cc(C(=O)Nc3cccnc3Cl)no2)c1 | -9 | 105 | 104 | 4 | 31* | -2
Cc1ccc2[nH]c3c(=O)n(CC(=O)NCc4ccco4)ncc3c2c1 | -22 | 99 | 98 | 2 | 26* | 2
C#CCOCCOCCOCCNc1nc(N2CCN(C(=O)[C@H](CCCCN)n3cc(CN)nn3)CC2)nc(N2CCN(C(=O)[C@H](CCCCN)n3cc([C@@H](N)[C@H](C)CC)nn3)CC2)n1 | x | x | x | x | 43* | -1
CSc1nc(N)nc2c1ncn2CC(=O)NCC1CCCO1 (configuration not stated) | x | x | x | x | 2 | x
CC(=O)Nc1ccc(NC(=O)C(C)OC(=O)CCC2CCCC2)cc1 (configuration not stated) | x | x | x | x | -2 | x
N#Cc1ccc(C(=O)N2CCN(S(=O)(=O)c3ccc(Cl)s3)CC2)cc1 | x | x | x | x | -2 | x
Cc1ccc(C)c2nc3sc(C(=O)N4CCOCC4)c(N)c3cc12 | -8 | 90 | 99 | -9 | -5 | x
O=C(NCc1ccccc1)Nc1cc(Cl)ccc1Cl | -4 | 100 | 102 | -1 | 40* | 2
COc1ccc(C(=O)Nc2ccc(NC(=O)c3ccco3)cc2)cc1 | -9 | 102 | 105 | 4 | 51* | 1
Cc1ccccc1C(=O)Nc1nnc(CC(=O)N/N=C/c2ccco2)s1 | -24 | 99 | 94 | -4 | 40* | 5
Cc1ccc(CCNC(=O)C2CCN(S(=O)(=O)c3cccc4nonc34)CC2)cc1 | -3 | 94 | 97 | 8 | -6 | x
CCC(C)c1ccc(S(=O)(=O)N2CCN(S(=O)(=O)c3ccc(NC(C)=O)cc3)CC2)cc1 (configuration not stated) | -17 | 93 | 95 | 0 | 80* | -1
